In the library only some 2.3% were active in any assay of this set; here they are far more common.
LGR2 antag = inhibitors of bursicon-induced LGR2 CRE-luciferase signal, primary screen, cell-based, HEK293, CRE-luciferase reporter, bursicon stimulation; hit rate 0.35% among 380,000; bursicon-stimulated, 4 h; inhibition, % at 9.99 µM; AID 720647, 2013; Drosophila bursicon receptor LGR2 (rickets);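 active = drop in luminescence signal, shown as inhibition above about 50% in the replicate tests, limit read from the data, passing the limit was not always enough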;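 also: agonist challenge used bursicon conditioned medium at about half maximal strength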
HSP90 inh = HSP90 inhibitors, primary screen, cell lysate, luminescence. Heat shock protein HSP 90 (rabbit reticulocyte lysate; luciferase refolding). Rabbit reticulocyte lysate, luciferase refolding luminescence, 3 h. inhibition, % at 5.6 µM. hit rate 0.91% among 290,000. AID 1789, 2009;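 active = inhibition above the screen-wide mean plus 3 SD, computed separately per campaign, cut at about 16% in these data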;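 also: inhibitors lower the luminescence because luciferase stays unfolded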
SENP8 block-1 = SENP8 protease inhibitors, primary screen, biochemical, luminescence; Sentrin-specific protease 8 (Homo sapiens), Q96LD8; purified SENP8, Z-RLRGG-aminoluciferin cleavage; inhibition, % at 10 µM; hit rate 1.2% among 330,000; in the data active = inhibition above about 50%
SENP7 inh = SENP7 protease inhibitors, primary screen, biochemical, luminescence, uHTS; Sentrin-specific protease 7 (Homo sapiens), Q9BQF6; recombinant SENP7, Z-RLRGG-aminoluciferin luminescence, 40 min; inhibition, % at 5 µM; hit rate 1.5% among 330,000; AID 434973, 2010;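 active = inhibition above about 50% at the single test dose, limit read from the data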
SENP8 block-2 = human SENP8 protease inhibitors, primary screen, biochemical, fluorescence, Nedd8 protein substrate, uHTS; inhibition, % at 20 µM; hit rate 0.64% among 360,000; recombinant SENP8; Sentrin-specific protease 8 (Homo sapiens), Q96LD8; AID 602440, 2012; in the data active = inhibition mostly above about 40%, no sharp cut-off; inactive = mostly below about 27%
SENP6 inh = SENP6 protease inhibitors, primary screen, biochemical, luminescence, uHTS. Sentrin-specific protease 6 (Homo sapiens), Q9GZR1. Recombinant SENP6 catalytic domain, aminoluciferin luminescence. inhibition, % at 10 µM. hit rate 1.8% among 330,000;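 active = inhibition above about 50% at the single tested dose, limit read from the data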
Target sequence (Q9GZR1 628-1112 limits assumed): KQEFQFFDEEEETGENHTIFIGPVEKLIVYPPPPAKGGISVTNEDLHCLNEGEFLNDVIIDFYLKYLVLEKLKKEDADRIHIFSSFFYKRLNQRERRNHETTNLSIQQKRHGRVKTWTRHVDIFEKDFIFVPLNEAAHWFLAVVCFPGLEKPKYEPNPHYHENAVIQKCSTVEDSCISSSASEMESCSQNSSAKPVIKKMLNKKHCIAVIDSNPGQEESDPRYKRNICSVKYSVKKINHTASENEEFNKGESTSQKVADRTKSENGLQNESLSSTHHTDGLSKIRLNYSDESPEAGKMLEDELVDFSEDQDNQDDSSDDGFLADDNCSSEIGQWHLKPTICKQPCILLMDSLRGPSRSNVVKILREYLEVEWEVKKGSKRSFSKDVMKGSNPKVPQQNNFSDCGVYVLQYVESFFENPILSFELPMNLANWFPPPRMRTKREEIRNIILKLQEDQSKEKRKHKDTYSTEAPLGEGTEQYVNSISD
SENP8 confirm = SENP8 protease inhibitors, retest, confirmation, biochemical, luminescence, single concentration | shares compounds with SENP7 inh | Recombinant SENP8, Z-RLRGG-aminoluciferin luminescence, 60 min | inhibition, % at 12.5 µM | hit rate 40% among 6,200;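 active = mean inhibition across replicates above about 50%, limit read from the data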
SENP6 confirm = SENP6 protease inhibitors, confirmation, biochemical, luminescence, single concentration; recombinant SENP6, Z-RLRGG-aminoluciferin luminescence; AID 488915, 2010; hit rate 58% among 6,200; inhibition, % at 12.5 µM; shares compounds with SENP7 inh
SENP7 conf = SENP7 protease inhibitors, retest, confirmation, biochemical, luminescence, single concentration; shares compounds with SENP7 inh; recombinant SENP7, Z-RLRGG-aminoluciferin luminescence, 40 min; inhibition, % at 12.5 µM; hit rate 69% among 6,200; AID 488917, 2010
Casp3 select = caspase-3 protease inhibitors, confirmation, selectivity assay for SENP inhibitor project, biochemical, single concentration | shares compounds with SENP7 inh | purified caspase-3, Z-DEVD-aminoluciferin luminescence, 60 min | inhibition, % at 12.5 µM | hit rate 60% among 6,200 | AID 488918, 2010;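 active = mean inhibition above about 50%, limit read from the data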
Target sequence (P42574 28-227 limits assumed): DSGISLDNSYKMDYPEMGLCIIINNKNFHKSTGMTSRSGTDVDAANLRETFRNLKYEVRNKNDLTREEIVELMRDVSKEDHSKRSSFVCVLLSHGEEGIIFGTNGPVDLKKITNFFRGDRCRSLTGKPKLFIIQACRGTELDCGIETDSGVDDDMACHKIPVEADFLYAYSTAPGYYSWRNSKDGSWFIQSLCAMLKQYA
Luc interf = luminescence interference (SENP counter-screen). shares compounds with SENP7 inh. hit rate 39% among 6,200. AID 488919. inhibition, % at 12.5 µM. Pre-incubated SENP8/Z-RLRGG-aminoluciferin, luciferase luminescence interference;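 active = mean inhibition above about 50% when retested at one dose, limit read from the data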
Numbers stand for hits; - = inactive; . = no result shown.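 The calls were made as follows, unless noted: active = mean inhibition above about 50% in the one-dose retest (limit read from the data); inactive = the rest.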

SMILES | LGR2 antag | HSP90 inh | SENP8 block-1 | SENP7 inh | SENP8 block-2 | SENP6 inh | SENP8 confirm | SENP6 confirm | SENP7 conf | Casp3 select | Luc interf
O=C(O)/C=C/c1ccc(O)cc1 | - | . | - | - | - | - | . | . | . | . | .
COc1cccc(-c2cnc3c(c2)C(=O)N([C@H](C)CO)C[C@@H](C)[C@@H](CN(C)CC2CC2)O3)c1 | - | . | . | . | . | . | . | . | . | . | .
Cc1c2cnn(CC(=O)N3CCOCC3)c(=O)c2c(C)n1Cc1ccc(F)cc1 | - | . | . | . | - | . | . | . | . | . | .
Cc1ccc(SC/C(O)=C(\C#N)c2nc3ccccc3s2)cc1 | . | - | - | - | - | 71 | - | - | - | - | -
CCS(=O)(=O)N[C@H]1C=C[C@H](CC(=O)NC2Cc3ccccc3C2)O[C@H]1CO | - | . | . | . | . | . | . | . | . | . | .
COc1ccc(/C=N/Nc2nncc3ccccc23)c(OC)c1 | - | - | 64 | 78 | - | 77 | - | 73 | - | - | -
CCS/C(N)=N/N=C/c1cc(C)ccc1O | . | - | - | 51 | - | 71 | 62 | 62 | 87 | 62 | -
Cc1cccc2c1cnn2C(=O)Nc1cc(F)ccc1F | - | - | - | - | - | 61 | - | - | - | - | -
Cc1ccsc1/C=C1/C(=O)NN(c2ccccc2)C1=O | - | - | - | - | - | - | . | . | . | . | .
O=[N+]([O-])c1ccccc1N/N=C/c1ccc2c(c1)OCO2 | . | - | 82 | 96 | - | - | - | - | - | - | -
O=C(CCN1CCCCC1)N[C@@H]1CC[C@@H](CCNS(=O)(=O)c2ccc(Cl)cc2)O[C@H]1CO | - | . | . | . | . | . | . | . | . | . | .
C[C@@H](NC(=O)N(C)C[C@@H]1OCc2ccccc2-c2c(n(C)c3ccccc23)C(=O)N([C@@H](C)CO)C[C@@H]1C)c1ccccc1 | - | . | . | . | . | . | . | . | . | . | .
O=C(Nc1scc(-c2ccc(F)cc2)c1C(=O)O)c1ccco1 | . | - | 71 | - | - | 86 | - | 77 | 93 | 87 | 81
C[C@H]1CN([C@@H](C)CO)C(=O)c2cc(NC(=O)C3CC3)ccc2O[C@H]1CN(C)Cc1ccc(Cl)c(Cl)c1 | - | . | . | . | . | . | . | . | . | . | .
COc1ccc(CSc2nc3ccccc3[nH]2)cc1 | . | - | 88 | 94 | - | 96 | 92 | 94 | 100 | 92 | 93
Oc1ccc(NCc2cccc(OCc3ccccc3)c2)cc1 | - | - | - | - | 43 | 69 | - | - | - | - | -
CCOC(=O)c1cc(C(=O)Nc2cccc(C)c2)nn1C | - | - | - | 59 | - | - | - | - | 78 | 72 | 58
CC(=O)Nc1nc(COc2ccccc2)cs1 | . | - | - | - | - | - | . | . | . | . | .
Cn1cccc1C(=O)c1ccc(Cl)cc1Cl | . | - | - | - | - | - | . | . | . | . | .
C[C@H]1CCCCO[C@H](CN(C)C(=O)Nc2cccc3ccccc23)[C@@H](C)CN([C@@H](C)CO)C(=O)c2cc(NC(=O)Nc3ccccc3)ccc2O1 | - | . | . | . | . | . | . | . | . | . | .
CCn1c(Cc2ccccc2)nnc1SCC(=O)Nc1nccs1 | . | - | - | 82 | - | - | - | - | - | - | -
CC1CN/C(=C\C(=O)c2ccccc2)C(=O)N1 (stereo not drawn) | . | - | - | - | - | - | . | . | . | . | .
COc1ccc2oc(C(=O)Nc3nnc(C)s3)c(C)c2c1 | - | . | - | 61.5 | - | - | - | - | - | - | -
COc1ccc(C(=O)NC(=O)Nc2cc(C)ccn2)cc1 | 74 | 22 | 79 | - | - | 83 | 78 | 78 | 94 | 92 | 68
COc1ccc(C(=O)N/N=C/c2ccc(OC)c(COc3ccc(F)cc3)c2)cc1 | - | - | - | - | - | - | . | . | . | . | .
SMILES | LGR2 antag | HSP90 inh | SENP8 block-1 | SENP7 inh | SENP8 block-2 | SENP6 inh | SENP8 confirm | SENP6 confirm | SENP7 conf | Casp3 select | Luc interf
COc1ccc2[nH]c3c(=O)n(Cc4ccc(C(=O)N5CCCC5)cc4)c(=S)[nH]c3c2c1 | - | - | - | - | - | 66.1 | - | - | - | - | -
O=[N+]([O-])c1ccc(/C=N\N2CCN(c3ccc(Cl)cc3)CC2)cc1 | . | - | - | - | - | - | . | . | . | . | .
Cc1cc(C(=O)COC(=O)c2ccc[nH]c2=O)c(C)n1-c1ccccc1F | - | - | - | - | - | - | . | . | . | . | .
CSc1nc2sc3c(c2c(=O)n1C)CCC(C)C3 (stereo not drawn) | - | - | - | 50 | - | 63 | - | - | - | - | -
O=C(O)CN1C(=O)/C(=C\c2ccc(OC(=O)c3ccco3)cc2)SC1=S | - | - | 59 | - | - | 71 | 66 | 62 | 79 | 83 | 69
Cc1ccc(NC(=O)c2cccs2)cc1 | - | - | - | 53 | - | - | - | - | 75 | 65 | 52
Cc1nc(-c2coc3cc(OCC(=O)O)ccc3c2=O)cs1 | . | - | - | - | - | 65 | 57 | 54 | 86 | 88 | 63
Cc1ccc2oc(C(=O)Nc3nnc(C)s3)c(C)c2c1 | . | - | - | 58.5 | - | - | - | - | - | - | -
Cc1ccc(S(=O)(=O)O/N=C2/CCCc3occc32)cc1 | - | - | - | - | - | - | . | . | . | . | .
CC(=O)Nc1cccc(NC(=O)C(=O)Nc2ccc3c(c2)N(C(=O)C2CC2)CCC3)c1 | - | . | - | 50 | - | 59 | - | - | 75 | 65 | -
O=C1CCC(=O)N1c1ccc(CSc2nc3ccccc3[nH]2)cc1 | . | - | - | - | - | - | . | . | . | . | .
O=C(C[C@@H]1CC[C@@H]2[C@H](COC[C@@H](O)CN2CC2CCOCC2)O1)NCC1CC1 | - | . | . | . | . | . | . | . | . | . | .
CCN(CC)CCCNC(=O)c1c(O)c2c([nH]c1=O)CCCC2 | - | - | - | 59 | - | - | - | - | - | - | -
COc1ccc2oc(=O)c(C(=O)Nc3cccc(C)c3)cc2c1 | - | - | - | - | - | - | . | . | . | . | .
